Data taken from the supplement of paper PMC3545927.
This is one part of the list. The hit rate among all sequences tested is not known here.

Biological target: furin, P09958
Assay: furin cleavage Z-score vs untreated control; higher = more cleavage, active = 3.5 or more, inactive = 1 or less, 8 variable residues between constant flanks
How it was run: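 The cleavage Z-score is the log read count relative to furin-free reactions, lowess-adjusted and scaled by median absolute deviation. Counts came from sequencing DNA released from bead-bound 8-mer peptide–cDNA fusions after digestion with purified furin for 7.5, 15 or 30 min.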
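Note: purified furin at 1:10 enzyme:substrate in 50 mM HEPES pH 7.5.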

Sequence of furin, P09958 (P09958 whole entry): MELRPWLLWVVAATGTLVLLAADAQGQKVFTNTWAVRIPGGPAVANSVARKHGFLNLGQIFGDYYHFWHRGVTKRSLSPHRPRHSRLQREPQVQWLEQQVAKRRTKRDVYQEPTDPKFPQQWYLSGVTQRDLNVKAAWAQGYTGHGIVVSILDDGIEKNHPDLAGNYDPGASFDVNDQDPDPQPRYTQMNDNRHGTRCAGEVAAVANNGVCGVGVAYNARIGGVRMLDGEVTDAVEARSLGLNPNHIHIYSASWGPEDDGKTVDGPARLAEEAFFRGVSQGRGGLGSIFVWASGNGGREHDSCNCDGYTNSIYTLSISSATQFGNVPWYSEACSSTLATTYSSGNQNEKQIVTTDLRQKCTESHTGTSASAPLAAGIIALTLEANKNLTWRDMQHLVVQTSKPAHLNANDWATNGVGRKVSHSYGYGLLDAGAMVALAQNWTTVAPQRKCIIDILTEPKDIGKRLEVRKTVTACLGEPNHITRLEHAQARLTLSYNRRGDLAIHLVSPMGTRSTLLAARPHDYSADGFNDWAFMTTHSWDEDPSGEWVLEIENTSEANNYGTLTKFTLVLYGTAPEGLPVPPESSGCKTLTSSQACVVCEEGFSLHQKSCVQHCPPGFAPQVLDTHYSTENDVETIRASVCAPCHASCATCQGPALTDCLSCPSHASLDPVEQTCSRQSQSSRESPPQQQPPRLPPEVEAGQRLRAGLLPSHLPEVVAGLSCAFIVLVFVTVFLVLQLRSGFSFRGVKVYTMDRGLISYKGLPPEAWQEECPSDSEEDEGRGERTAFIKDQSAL

B1: HC1544 (peptide)
chain: CASAPPGDPPAGNASASA
furin cleavage Z-score (7.5 min): -0.56 (inactive)
furin cleavage Z-score (15 min): -0.28 (inactive)
furin cleavage Z-score (30 min): -0.205 (inactive)

B2: FS-116 (peptide)
chain: CAAPRRPRRPAGNASASA
furin cleavage Z-score (7.5 min): 0.169 (inactive)
furin cleavage Z-score (15 min): 0.142 (inactive)
furin cleavage Z-score (30 min): 0.528 (inactive)

B3: FS-215 (peptide)
chain: CAAPERERRSAGNASASA
furin cleavage Z-score (7.5 min): 8.78 (active)
furin cleavage Z-score (15 min): 11.7 (active)
furin cleavage Z-score (30 min): 7.74 (active)

B4: FS-399 (peptide)
chain: CAAPRRFRRSAGNASASA
furin cleavage Z-score (7.5 min): 9.1 (active)
furin cleavage Z-score (15 min): 8.32 (active)
furin cleavage Z-score (30 min): 8.51 (active)

B5: FS-844 (peptide)
chain: CAQARRFRRSAGNASASA
furin cleavage Z-score (7.5 min): 14.3 (active)
furin cleavage Z-score (15 min): 14.1 (active)
furin cleavage Z-score (30 min): 9.61 (active)

B6: FS-236 (peptide)
chain: CAFVQRFRRSAGNASASA
furin cleavage Z-score (7.5 min): 11.9 (active)
furin cleavage Z-score (15 min): 11.2 (active)
furin cleavage Z-score (30 min): 9.2 (active)

B7: FS-1444 (peptide)
chain: CAALGLERRSAGNASASA
furin cleavage Z-score (7.5 min): -0.628 (inactive)
furin cleavage Z-score (15 min): -0.614 (inactive)
furin cleavage Z-score (30 min): 0.553 (inactive)

B8: HC2292 (peptide)
chain: CADEEVVTSTAGNASASA
furin cleavage Z-score (7.5 min): 1.62
furin cleavage Z-score (15 min): 0.883 (inactive)
furin cleavage Z-score (30 min): 1.1

B9: HC1939 (peptide)
chain: CATTPCSGSPAGNASASA
furin cleavage Z-score (7.5 min): 0.991 (inactive)
furin cleavage Z-score (15 min): -1.49 (inactive)
furin cleavage Z-score (30 min): 0.61 (inactive)

B10: HC2357 (peptide)
chain: CAEVSCHRPSAGNASASA
furin cleavage Z-score (7.5 min): 0.821 (inactive)
furin cleavage Z-score (15 min): 0.257 (inactive)
furin cleavage Z-score (30 min): -0.805 (inactive)

B11: HC2071 (peptide)
chain: CAVVCCSMDYAGNASASA
furin cleavage Z-score (7.5 min): -0.0968 (inactive)
furin cleavage Z-score (15 min): 0.0602 (inactive)
furin cleavage Z-score (30 min): -0.172 (inactive)

B12: HC1872 (peptide)
chain: CATTECSGSWAGNASASA
furin cleavage Z-score (7.5 min): -0.691 (inactive)
furin cleavage Z-score (15 min): -0.533 (inactive)
furin cleavage Z-score (30 min): -0.721 (inactive)

B13: FS-834 (peptide)
chain: CANNHVYRRSAGNASASA
furin cleavage Z-score (7.5 min): 2.73
furin cleavage Z-score (15 min): 4.48 (active)
furin cleavage Z-score (30 min): 3.35

B14: HC1741 (peptide)
chain: CAMEECSNHLAGNASASA
furin cleavage Z-score (7.5 min): -0.217 (inactive)
furin cleavage Z-score (15 min): 1.15
furin cleavage Z-score (30 min): 0.956 (inactive)

B15: FS-1303 (peptide)
chain: CAALIRKLRDAGNASASA
furin cleavage Z-score (7.5 min): 10.1 (active)
furin cleavage Z-score (15 min): 10.2 (active)
furin cleavage Z-score (30 min): 7.71 (active)

B16: FS-1 (peptide)
chain: CAACARKFRDAGNASASA
furin cleavage Z-score (7.5 min): 0.95 (inactive)
furin cleavage Z-score (15 min): -0.474 (inactive)
furin cleavage Z-score (30 min): -0.446 (inactive)

B17: FS-1183 (peptide)
chain: CAALARSHRDAGNASASA
furin cleavage Z-score (7.5 min): 3.5 (active)
furin cleavage Z-score (15 min): 2.5
furin cleavage Z-score (30 min): 3.98 (active)

B18: HC622 (peptide)
chain: CAALARKMIGAGNASASA
furin cleavage Z-score (7.5 min): -0.391 (inactive)
furin cleavage Z-score (15 min): -0.298 (inactive)
furin cleavage Z-score (30 min): -0.269 (inactive)

B19: HC2446 (peptide)
chain: CAEMEVPCHRAGNASASA
furin cleavage Z-score (7.5 min): 1.88
furin cleavage Z-score (15 min): 3.24
furin cleavage Z-score (30 min): 0.262 (inactive)

B20: FS-1111 (peptide)
chain: CAAPTRARRTAGNASASA
furin cleavage Z-score (7.5 min): 9.32 (active)
furin cleavage Z-score (15 min): 8.24 (active)
furin cleavage Z-score (30 min): 6.87 (active)

B21: FS-782 (peptide)
chain: CAGKARARRTAGNASASA
furin cleavage Z-score (7.5 min): 7.77 (active)
furin cleavage Z-score (15 min): 7.95 (active)
furin cleavage Z-score (30 min): 6.06 (active)

B22: HC925 (peptide)
chain: CAELTPAETTAGNASASA
furin cleavage Z-score (7.5 min): -0.725 (inactive)
furin cleavage Z-score (15 min): 0.302 (inactive)
furin cleavage Z-score (30 min): -0.347 (inactive)

B23: HC968 (peptide)
chain: CAKPTLHGPTAGNASASA
furin cleavage Z-score (7.5 min): 0.718 (inactive)
furin cleavage Z-score (15 min): 0.412 (inactive)
furin cleavage Z-score (30 min): -0.00703 (inactive)

B24: HC786 (peptide)
chain: CAVLVLNPSVAGNASASA
furin cleavage Z-score (7.5 min): 1.78
furin cleavage Z-score (15 min): -1.12 (inactive)
furin cleavage Z-score (30 min): 0.0915 (inactive)

B25: HC159 (peptide)
chain: CAEVVTQTWVAGNASASA
furin cleavage Z-score (7.5 min): -0.939 (inactive)
furin cleavage Z-score (15 min): 1.5
furin cleavage Z-score (30 min): 1.45

B26: HC16 (peptide)
chain: CAMEETSQHLAGNASASA
furin cleavage Z-score (7.5 min): 0.191 (inactive)
furin cleavage Z-score (15 min): 1.87
furin cleavage Z-score (30 min): 1.08
